The values that follow come from PubChem BioAssay (NCATS).

Inconclusive results are not listed. Unmarked numbers belong to inactive results. Active and inactive are the calls of the source. The call rests on the fitted dose curve; in most records, active means well fitted curve in the direction sought with a large enough effect; inconclusive means small, poorly fitted or top-dose-only effect, or another doubt; inactive means no such curve, though single readings can be large or run the other way.
On the % scale 0 is the no-effect control and ±100 the full control effect; potency means the concentration at half of the fitted maximal effect.

This assay can be described thus: qHTS Assay for Identifying Gametocytocidal Compounds (AID 743244).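 On max response: actives lower the fluorescent signal which means gametocytes are killed.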 Conditions: P. falciparum 3D7 stage III-V gametocytes, alamarBlue, 72 h; max response: stronger effect = lower value. The method in brief: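 Compounds are pinned into medium, gametocytes (stage III–V, 3D7, 20,000 cells/well) added, and plates held 72 h at 37 °C in 5% CO2. AlamarBlue follows for 24 h before fluorescence reading.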
Take `CC(C)=CCCC(C)=CCCC(C)=CCSc1ccccc1C(=O)O`: the max response was 2.41%. For `CC1=C(CO)C(=O)O[C@@H]([C@@H](C)[C@H]2CC[C@H]3[C@@H]4C[C@H]5O[C@]56[C@@H](O)C=CC(=O)[C@]6(C)[C@@H]4CC[C@]23C)C1`, the Potency was 0.372 µM (active). For `O=C(NCCS(=O)(=O)c1ccc(C(F)(F)F)cn1)c1ccc(Cl)cc1`, the max response was 12.1%. Consider `CC[C@@H]1C(=O)N(C)c2cnc(Nc3ccc(C(=O)NC4CCC(N5CCN(CC6CC6)CC5)CC4)cc3OC)nc2N1C(C)C` (stereo partly specified), for which the Potency is 7.43 µM (active). As for `CC(=O)OCC(=O)[C@@]1(O)[C@H](C)C[C@H]2[C@@H]3C=C(C)C4=Cc5c(cnn5-c5ccccc5)C[C@]4(C)[C@@H]3[C@@H](O)C[C@@]21C`, the max response was -18.2%.

Turning to `CC(=O)Nc1sc2c(c1-c1nc3ccccc3s1)CNC2`, the max response was 20.9%.

For the compound `CCCCc1nc2cc(C=CC(=O)NO)ccc2n1CCN(CC)CC`, the Potency is 3.72 µM (active). Regarding `CN1c2cc(O)c(N=NC(N)=O)cc2CC1S(=O)(=O)O` (stereo unspecified), the max response was 13%. The same measure, in the same setting: the result for `O=C(O)CO.[NH2-].[NH2-].[Pt+2]` reads -5.78%. On to `O=C(O)c1ccc2cc(-c3ccc(O)c(C45CC6CC(CC(C6)C4)C5)c3)ccc2c1`, for which the max response is 9.89%.

As for `COc1cc(=C2C=c3ccccc3=N2)[nH]c1=Cc1[nH]c(C)cc1C`, the Potency is 7.43 µM (active). For the compound `COc1cccc2nc(-c3cccs3)nc(NN3C(=O)C=C(C)C3=O)c12`, the max response was 19.8%.

Regarding `CC(C)CC(=O)Nc1n[nH]c2c1CN(C(=O)C1CCN(C)CC1)C2(C)C`, the Potency is 18.7 µM (active). Consider `O=C(C=Cc1cccnc1)NCCCCC1CCN(C(=O)c2ccccc2)CC1`, for which the max response was 33.6%. For `CC(=O)SC[C@@H](C)C(=O)N1CCC[C@H]1C(=O)N[C@@H](Cc1ccccc1)C(=O)O`, the max response was 7.13%.

In the case of `CCN1CCN(Cc2ccc(-c3cc4c(N[C@H](C)c5ccccc5)ncnc4[nH]3)cc2)CC1`, the Potency is 23.5 µM (active).
